Measured values taken from PubChem BioAssay (NCI).
About 83,000 compounds went through this panel and 20% of them were active in at least one assay; those are over-represented in the sample as a whole.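 Percent growth is the endpoint: 0 to 100 indicates growth inhibition (40 means 60% inhibition), 0 means no net growth, and negative values indicate cell death.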 Activity calls are given as the source filed them. Rule for the calls: active = growth percent below 10; inactive = the rest.

test system: HL-60(TB) leukemia; test: NCI-60 one-dose screen, 48 h (100 = growth as untreated, 0 = no growth, -100 = all killed); settings: 10 µM unless noted

| Structure (SMILES) | growth |
| --- | --- |
| Cc1cc2c(C(=O)NCC#N)cccc2n1-c1nc2c(c(NCc3ccccc3)n1)CCCC2 | -23.5% (active) |
| O=C1Cc2c([nH]c3ccc([N+](=O)[O-])cc23)-c2ccccc2N1 | -33.8% (active) |
| CCN(CC)CCCC(C)Nc1c2ccc(Cl)cc2nc2cc(OC)c(OC)cc12 (stereo not drawn) | 6.67% (active) |
